# Source: the supplement of paper PMC6555819
# Tests used:
# Assay in all cases: PBM binding z-score (relative to random genomic background probes); higher = stronger binding; sequences stand for … in GC…GCGATTGACAGCGTAGAATGAAGG
# [1] = tested on: PPARg:RXRa DBDmut IVT, anti-RXR (DBD mutation: RXRa K156A/R161A, NR concentration 270 nM, RXRa partner concentration 90 nM)
# Outline: (§1)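 On custom Agilent 4×180K arrays, double-stranded probes with 34-nt variable regions carried direct-repeat seeds, single-nucleotide variants, half-site ablations or random human genomic background. Ligand-free nuclear receptor dimers were applied for 1 h, and binding was read with antibodies against each partner (one per run). Binding z-scores come from regression-normalized fluorescence, with the random background probes as reference.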
# [2] = tested on: PPARg:RXRa IVT, anti-PPARg (NR concentration 270 nM, RXRa partner concentration 90 nM)
# Outline: as §1
# [3] = tested on: PPARg DBDmut:RXRa IVT, anti-PPARg (DBD mutation: PPARg1 K132A/R137A, NR concentration 270 nM, RXRa partner concentration 90 nM)
# Outline: as §1
# [4] = tested on: PPARg DBDmut IVT, anti-PPARg (DBD mutation: PPARg1 K132A/R137A, NR concentration 270 nM)
# Outline: as §1
# [5] = tested on: PPARg homodimer (NR concentration 180 nM)
# Outline: as §1
# [6] = tested on: PXR:RXRa (NR concentration 270 nM, RXRa partner concentration 90 nM)
# Outline: as §1
# [7] = tested on: PXR homodimer (NR concentration 270 nM)
# Outline: as §1
# [8] = tested on: RARa:RXR (NR concentration 270 nM, RXRa partner concentration 90 nM)
# Outline: as §1
# [9] = tested on: RARa homodimer (NR concentration 270 nM)
# Outline: as §1
# [10] = tested on: RARb:RXRa (NR concentration 270 nM, RXRa partner concentration 90 nM)
# Outline: as §1
# [11] = tested on: RARb homodimer (NR concentration 270 nM)
# Outline: as §1
# [12] = tested on: RARg:RXRa (NR concentration 270 nM, RXRa partner concentration 90 nM)
# Outline: as §1
# [13] = tested on: RARg homodimer (NR concentration 270 nM)
# Outline: as §1
# [14] = tested on: RXRa DBDmut IVT, anti-RXR (DBD mutation: RXRa K156A/R161A, NR concentration 90 nM)
# Outline: as §1
# [15] = tested on: RXRa homodimer (NR concentration 180 nM)
# Outline: as §1
# [16] = tested on: THRa:RXRa (NR concentration 90 nM, RXRa partner concentration 90 nM)
# Outline: as §1
# [17] = tested on: THRa homodimer (NR concentration 90 nM)
# Outline: as §1
# [18] = tested on: VDR:RXRa (NR concentration 270 nM, RXRa partner concentration 90 nM)
# Outline: as §1
# [19] = tested on: VDR homodimer (NR concentration 270 nM)
# Outline: as §1
Sequence,PBM binding z-score [1],PBM binding z-score [2],PBM binding z-score [3],PBM binding z-score [4],PBM binding z-score [5],PBM binding z-score [6],PBM binding z-score [7],PBM binding z-score [8],PBM binding z-score [9],PBM binding z-score [10],PBM binding z-score [11],PBM binding z-score [12],PBM binding z-score [13],PBM binding z-score [14],PBM binding z-score [15],PBM binding z-score [16],PBM binding z-score [17],PBM binding z-score [18],PBM binding z-score [19]
CAAACTAGGTGAAGAGGTCAAAGTCCGCTTCCCG,7.18,7.52,2.35,2.46,2.49,5.31,1.58,5.42,0.811,4.19,4.7,5.44,3.96,1.73,5.48,3.86,1.42,4.67,3.38
AGAACGAGGGCACGCTGAGTTGATAGCCGAGTAG,4.46,4.04,0.489,0.266,0.0307,1.21,-0.287,0.916,-0.217,2.42,1.22,1.94,2.15,1.99,1.39,1.89,0.0635,2.07,1.57
CGAACTAGGTCATTGACAGGACAGTCAATAGTAA,7.74,8.19,3.76,2.34,1.94,1.66,0.135,2.34,0.378,3.51,2.6,4.51,4.14,2.45,2.29,2.83,0.652,2.29,1.07
AGAATGAGGTTATACGTAGACCAGGGAAGAAAGT,4.22,2.41,0.544,0.658,0.197,0.906,0.447,1.48,0.232,1.43,0.866,1.63,1.19,1.61,2.16,1.98,0.296,1.18,0.999
CCTATTGGGCCATCAGGTCATTGATATCAACGTT,3.63,3.39,0.758,0.0799,1.42,1.84,0.775,2,0.136,2.25,2.49,2.26,1.88,0.643,1.39,3.3,2.98,,1.87
CTACCAAGGTGAACAAGTTCGTTGATTACTATTC,2.33,2.42,0.0227,0.729,0.895,2.81,4.46,0.986,0.313,1.55,1.3,0.877,1.02,2.17,0.747,1.9,0.959,,3.6
